Assay outcomes (PubChem BioAssay)
Cruzain noTriton: blocks cruzain activity in detergent-free assay; P25779; purified cruzain, Z-FR-AMC fluorescence, no detergent; Potency, µM, most hits filed as inhibitors; actives 2.3% (n = 200,000); note: nearly all actives have a fitted effect of over 40% in size
Target sequence (P25779 123-467 limits assumed): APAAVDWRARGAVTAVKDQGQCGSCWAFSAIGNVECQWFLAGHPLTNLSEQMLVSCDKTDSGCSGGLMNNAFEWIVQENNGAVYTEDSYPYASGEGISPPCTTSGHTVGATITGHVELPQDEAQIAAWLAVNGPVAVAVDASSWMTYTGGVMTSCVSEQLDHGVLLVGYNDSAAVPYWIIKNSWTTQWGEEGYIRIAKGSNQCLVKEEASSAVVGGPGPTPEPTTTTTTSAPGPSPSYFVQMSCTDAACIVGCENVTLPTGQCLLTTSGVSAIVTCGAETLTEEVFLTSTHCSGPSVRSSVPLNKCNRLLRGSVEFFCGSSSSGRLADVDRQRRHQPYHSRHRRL
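Purified cruzain at 1.5 nM, pre-incubated 15 min with compound at room temperature in 100 mM sodium acetate pH 5.5, 5 mM DTT, 0.00005% Triton X-100. Reaction started with 2 uM Z-FR-AMC; AMC fluorescence increase over 60 s gives rate.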
Cruzain Triton: inhibitors of Trypanosoma cruzi cruzain with detergent | purified cruzain, Z-FR-AMC fluorescence, 0.01% Triton | Potency, µM, hits mostly inhibitors | actives 0.43% (n = 200,000) | AID 1478; note: nearly all actives have a fitted effect of over 40% in size
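Compounds were screened in titration against cruzain (1.5 nM) with 0.01% Triton X-100 to counter colloidal aggregation. Activity was the AMC fluorescence increase over 60 s after adding 2 uM Z-FR-AMC at pH 5.5.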
Hits are given with their value; n = inactive; u = inconclusive. Most compounds without a hit are left out; they make up all but 2.6% or so of the library. Calls come from the whole dose curve; as a rule, active = well fitted curve in the direction sought with a large enough effect; inconclusive = small, poorly fitted or top-dose-only effect, or another doubt; inactive = no such curve, though single readings can be large; an effect the other way counts as inactive or inconclusive.

SMILES | Cruzain noTriton | Cruzain Triton
CC(C)Cn1nnnc1S(=O)(=O)Cc1cccc(C#N)c1 | n | n
Nc1nnc(SCCCC(=O)c2ccccc2)s1 | n | n
COc1ccccc1CN1CC[C@@]2(CCCN(C(C)=O)C2)C1 | n | n
Cc1nnsc1C(=O)Oc1ccc(Cl)cc1 | n | n
CCCCN(CCCC)CCCNC(=O)c1cc(-c2ccc(Cl)s2)nc2ccccc12 | n | n
O=C(Nc1cccc(Cl)c1Cl)C1CC(=O)N(c2ccc(Br)cc2)C1 (stereo not drawn) | 25µM | n
O=C(Nc1ncc(Cc2cccc(Cl)c2)s1)c1ccc([N+](=O)[O-])cc1 | u | n
O=C(Cn1c(=O)c2cccn2c2ccc(F)cc21)NCc1cccc(Cl)c1 | n | n
Cc1ccc(CN2C(=O)C3(c4ccccc42)N(c2ccc(C)c(Cl)c2)C(=O)CS3(=O)=O)cc1 (stereo not drawn) | 1.3µM | n
O=C(Nc1ncc(Cc2ccc(C(F)(F)F)cc2)s1)c1ccc(-c2cccc([N+](=O)[O-])c2)o1 | 13µM | n
CC(=O)c1cccc(NC(=O)C(OC(=O)c2ccccc2NS(=O)(=O)c2cccs2)c2ccccc2)c1 (stereo not drawn) | 7.9µM | n
COc1ccc(-n2c(=O)c(-c3ccccc3)nc3cnc(N4CCN(C)CC4)nc32)cc1 | n | n
CCCCCCC(=O)Nc1nc(C)c(-c2csc(Nc3cc(OC)ccc3OC)n2)s1 | 10µM | n
O=C(COc1ccccc1[N+](=O)[O-])N/N=C/c1ccc(O)cc1 | n | n
CSc1ccc(Cl)c(C(=O)NCc2ccco2)c1 | 20µM | u
CCN(CC)C(=O)c1sc2c(c1C)c(=O)n(-c1ccccc1)c(=O)n2CC(=O)Nc1ccc(C)cc1C | u | n
COc1ccc(NC(=O)Cn2ncc3c4ccccc4n(Cc4ccccc4)c3c2=O)cc1OC | n | n
COCCn1c(=O)c(-c2cn(C)c3ccccc23)nc2cnc(N3CCNCC3)nc21 | n | n
Nc1ccc2nc(-c3cc(Cl)c(N)c(Cl)c3)[nH]c2c1 | 15.8µM | u
COc1ccc(NC(=O)Cn2c(=O)n(CCCC(=O)NCCc3ccc(C)cc3)c(=O)c3ccccc32)cc1Cl | n | n
Cc1ccc(-c2nnn(CC(=O)N(c3ccccc3)C(C(=O)NC3CCCC3)c3ccco3)n2)o1 (stereo not drawn) | 10µM | n
Cc1ccc(-c2nnn(CC(=O)N(c3ccc(F)cc3)C(C(=O)NC3CCCC3)c3ccco3)n2)o1 (stereo not drawn) | 10µM | n
Cc1cccc(CCNC(=O)C2CCC(CNS(=O)(=O)c3ccccc3)CC2)c1 (stereo not drawn) | n | n
COc1ccc(/C(C)=N/OC/C(O)=C(\C#N)c2nc3ccccc3[nH]2)cc1 | 5µM | n
CCC(=O)N1c2ccccc2CC1C(=O)NCCN1CCN(c2cccc(C(F)(F)F)c2)CC1 (stereo not drawn) | n | n
SMILES | Cruzain noTriton | Cruzain Triton
O=C(/C=C/c1cccc([N+](=O)[O-])c1)c1ccccc1 | n | n
CCOC(=O)CSc1nc2sc(C)c(C)c2c(=O)n1N | n | n
Fc1ccc(-n2ncc3c(N4CCN(c5ccccc5F)CC4)ncnc32)cc1 | n | n
Cc1ccc2sc(NC(=O)c3ccc(N4C(=O)CCC4=O)cc3)nc2c1C | u | n
Cc1nn(-c2ccccc2)c(N2CCCCC2)c1/C=N/O | n | n
O=C(Nc1cc(Cl)cc(Cl)c1)c1ccc(F)c(S(=O)(=O)NC2CCCCC2)c1 | n | n
CCCCN(CC)C(=O)CCNS(=O)(=O)c1ccc2c(c1)c(=O)n(C)c(=O)n2C | n | n
Cn1cc(C(=O)NCc2ccccc2)c(=O)c2cc(S(=O)(=O)N3CCCCCC3)ccc21 | n | n
CC1=C(C(=O)c2ccccc2)C(c2cn(-c3ccccc3)nc2-c2ccc(Cl)cc2)NC(=S)N1 (stereo not drawn) | 10µM | n
CCOC(=O)N1CCN(c2nc(-c3ccc(Cl)cc3)cs2)CC1 | n | n
COc1ccc(C(=O)NCCc2nc3ccccc3[nH]2)cc1 | n | 12.6µM
O=C1C(=Cc2ccco2)C(=O)c2ccccc21 | n | n
COc1cccc(/C=N/NC(N)=S)c1OS(=O)(=O)c1ccccc1 | 5.01µM | 14.1µM
CCc1nnc(NC(=O)CSc2nc(-c3ccccc3)cc(-c3ccc(F)cc3)c2C#N)s1 | 7.94µM | n
CCOC(=O)c1ccc(N2CCN(c3cc(Cl)ccc3C)CC2)c(NC(=O)Nc2ccc(OCC)cc2)c1 | n | n
C=CC#CC[N+]1(CC#Cc2ccccc2)CCOCC1 | n | 25µM
O=C(Nc1nc2c(ccc3ccccc32)s1)c1ccco1 | n | n
O=C(/C=C/c1cccc([N+](=O)[O-])c1)NC(=S)Nc1cccc(NC(=O)c2ccccc2Cl)c1 | 6.3µM | n
CCOC(=O)CNC(=O)O[C@@H]1C(=O)c2cc(OC)ccc2O[C@H]1c1cccc(OC)c1 | n | n
CN(c1ccccc1)S(=O)(=O)c1ccc(NC(=S)NC(=O)c2ccccc2)cc1 | u | n
Nc1c(S(=O)(=O)c2ccccc2)c2nc3ccccc3nc2n1/N=C/c1cccc(O)c1 | n | n
Cc1cccc(NC(=O)Cn2nnc(C(=O)Nc3ccc(F)c(Cl)c3)c2N)c1 | 25µM | n
COc1ccc(Nc2cc(C(=O)NCc3ccccc3OC)c3ccccc3n2)cc1 | n | n
CC(C)CC(C(=O)Nn1cnnc1)N1C(=O)c2ccccc2C1=O (stereo not drawn) | n | n
Cc1ccc(-c2cn3cccnc3n2)cc1NC(=O)Cc1ccccc1 | n | n
SMILES | Cruzain noTriton | Cruzain Triton
COc1ccc(-c2c3c(nc4sc5c(=O)[nH]c(C)nc5c24)CCC3)cc1 | n | n
CCOC(=O)C1C(C)=C(Nc2ccc(OC)cc2)C(=O)N1c1ccc(OC)cc1 (stereo not drawn) | 12.6µM | n
Cc1cc(Oc2ccc(-c3nnc(-c4ccccc4)o3)cc2[N+](=O)[O-])ccc1Cl | 13µM | n
CCOC(=O)CSc1nc2ccccc2n1CC(=O)N(C(C)C)C(C)C | n | n
Cc1cc2ccccn2c1C(C[N+](=O)[O-])c1ccc(N(C)C)cc1 (stereo not drawn) | 25µM | n
COc1ccccc1CNC(=O)CCCN1C(=O)CSc2c1c(C)nn2-c1ccccc1 | n | n
O=S(=O)(N/N=C\c1cn(-c2ccccc2)nc1-c1ccccc1)c1ccccc1 | u | n
COc1ccc(/C=C/c2nnc(NC(=O)CSc3ccc(Cl)cc3)s2)cc1 | 10µM | n
Cc1cc(C)c(NC(=O)Cn2nnc(-c3ccccc3)n2)c(C)c1 | n | n
CCC(C)NC(=O)c1ccc2nc(Cc3ccccc3)oc2c1 (stereo not drawn) | n | n
Cc1cc2c(cc1C)CSC(c1ccc3ccccc3c1O)SC2 | 25.1µM | n
COc1ccccc1C(=O)OCc1cc(=O)n2c(C)csc2n1 | n | n
C=CCNc1nc(-c2sc(NC(=O)CC)nc2C)cs1 | u | n
Cc1nc(NC(=O)c2ccccc2)sc1-c1csc(Nc2ccc(Cl)cc2Cl)n1 | 7.9µM | n
CCN1CCCC1Cn1c(-c2ccccc2)nc2c(NCCOC)nc(C)nc21 (stereo not drawn) | n | n
C=CCOc1cccc(/C=N/NC(=O)C(=O)NCc2ccco2)c1 | u | n
